Reference: PubChem BioAssay AID1159580 (chemical genetic matrix, 2015)
Hit rate of the full screen: of about 5,500 compounds, about 2,000 (36%) were called active. About 18% were inconclusive and are not listed. Cut-off read from the data, not from the text of the source: active = normalized growth mostly below about 0.91 (no sharp cut-off); inconclusive = no clear call, values can overlap the other calls; inactive = mostly above about 0.92. The list shows a part of the results.

Assay: chemical genetic growth profiling, strain panel (AID 1159580);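 note: tested at 20 µM; growth read once vehicle control cultures reached saturation at 30 °C; 1 = growth at the plate median or of vehicle wells; lower values mean less growth of the strain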
Settings: S. cerevisiae deletion strains, growth OD

Measured: normalized growth

CCOC(=O)NC(=S)Nc1ccc(C(C)(C)C)cc1NC(=S)NC(=O)OCC
inactive: locus YAR019C, strain CDC15, active compounds read low 0.986 | locus YBL105C, strain PKC1, active compounds read low 0.985 | locus YBR135W, strain CKS1, active compounds read low 0.98 | locus YBR136W, strain MEC1, active compounds read low 0.979 | locus YBR160W, strain CDC28, active compounds read low 0.991 | locus YDL017W, strain CDC7, active compounds read low 0.989 | locus YDL028C, strain MPS1, active compounds read low 0.979 | locus YDL101C, strain DUN1, active compounds read low 0.982 | locus YDL108W, strain KIN28, active compounds read low 0.985 | locus YDL132W, strain cdc53, active compounds read low 0.983 | locus YDL214C, strain PRR2, active compounds read low 0.94 | locus YDR052C, strain DBF4, active compounds read low 0.982 | locus YDR054C, strain cdc34, active compounds read low 0.983 | locus YDR226W, strain ADK1, active compounds read low 0.988 | locus YDR477W, strain SNF1, active compounds read low 0.921 | locus YER123W, strain YCK3, active compounds read low 0.879 | locus YER133W, strain GLC7, active compounds read low 0.934 | locus YFL009W, strain cdc4, active compounds read low 0.974 | locus YFL029C, strain CAK1, active compounds read low 0.985 | locus YFR003C, strain YPI1, active compounds read low 0.986 | locus YFR019W, strain FAB1, active compounds read low 0.922 | locus YFR028C, strain CDC14, active compounds read low 0.986 | locus YGR040W, strain KSS1, active compounds read low 0.923 | locus YGR052W, strain FMP48, active compounds read low 1.04 | locus YGR092W, strain DBF2, active compounds read low 0.572 | locus YHR030C, strain SLT2, active compounds read low 1.08 | locus YHR079C, strain IRE1, active compounds read low 0.985 | locus YHR082C, strain KSP1, active compounds read low 1.05 | locus YHR205W, strain SCH9, active compounds read low 0.985 | locus YIL147C, strain SLN1, active compounds read low 0.978 | locus YJL095W, strain BCK1, active compounds read low 0.995 | locus YJL128C, strain PBS2, active compounds read low 0.944 | locus YJL157C, strain FAR1, active compounds read low 0.911 | locus YJR016C, strain ILV3, active compounds read low 0.981 | locus YJR066W, strain TOR1 (second series), active compounds read low 0.778 | locus YJR066W, strain TOR1, active compounds read low 1.06 | locus YKL048C, strain ELM1, active compounds read low 0.928 | locus YKL067W, strain YNK1, active compounds read low 0.932 | locus YKL101W, strain HSL1, active compounds read low 0.961 | locus YKL193C, strain SDS22, active compounds read low 0.987 | locus YKL203C, strain TOR2, active compounds read low 0.989 | locus YLR113W, strain HOG1, active compounds read low 1.02 | locus YLR133W, strain CKI1, active compounds read low 0.948 | locus YLR403W, strain SFP1, active compounds read low 0.91 | locus YML070W, strain DAK1, active compounds read low 0.925 | locus YMR001C, strain CDC5, active compounds read low 0.985 | locus YMR205C, strain PFK2 (second series), active compounds read low 0.924 | locus YMR277W, strain FCP1, active compounds read low 0.981 | locus YNL006W, strain LST8, active compounds read low 0.98 | locus YNL020C, strain ARK1, active compounds read low 0.928 | locus YNL161W, strain CBK1, active compounds read low 0.986 | locus YNL183C, strain NPR1, active compounds read low 1.06 | locus YNL207W, strain RIO2, active compounds read low 0.981 | locus YNL222W, strain SSU72, active compounds read low 0.98 | locus YNL307C, strain MCK1 (second series), active compounds read low 0.926 | locus YOL078W, strain AVO1, active compounds read low 0.979 | locus YOL136C, strain PFK27, active compounds read low 0.931 | locus YOR061W, strain CKA2, active compounds read low 0.712 | locus YOR119C, strain RIO1, active compounds read low 0.959 | locus YOR231W, strain MKK1, active compounds read low 0.997 | locus YOR329C, strain SCD5, active compounds read low 0.983 | locus YPL031C, strain PHO85, active compounds read low 0.93 | locus YPL153C, strain RAD53, active compounds read low 0.897 | locus YPL204W, strain HRR25, active compounds read low 0.924 | locus YPL209C, strain IPL1, active compounds read low 0.989 | locus YPL256C, strain CLN2, active compounds read low 1.04 | locus YPR025C, strain CCL1, active compounds read low 0.986 | locus YPR106W, strain ISR1, active compounds read low 0.986 | locus YPR111W, strain DBF20, active compounds read low 0.978 | strain NNK1, active compounds read low 0.981 | strain TSCII, active compounds read low 0.985
